The source made the active and inactive calls. Calls come from the whole dose curve.
molecular target: Glucocorticoid receptor (Homo sapiens) (UniProt P04150); assay: GR-EFC Redistribution (AID 451); conditions: CHO-K1 GR-EFC translocation, beta-gal luminescence, 2 h
Description: NIH Molecular Libraries Screening Centers Network [MLSCN]
NIH Chemical Genomics Center [NCGC]
The glucocorticoid receptor (GR) is a cytoplasmic receptor that belongs to the nuclear receptor family of ligand-dependent transcription factors. Upon glucocorticoid binding to its receptor, the glucocorticoid-GR complex translocates into the nucleus, where it binds as a dimer to specific DNA sequences (glucocorticoid response elements), enhancing or suppressing transcription of a wide variety of glucocorticoid-responsive genes. In addition to their important roles in normal physiology and metabolism, glucocorticoids are administered exogenously as treatments for a wide variety of allergic, autoimmune, and neoplastic conditions. Identification of compounds that modulate aspects of GR signalling would be useful in dissecting glucocorticoid response pathways as well as developing GR modulators with more targeted clinical effects.
Traditionally, GR modulators have been identified using receptor binding or direct transactivation assays. However, assays for glucocorticoid-dependent nuclear translocation can also be used to screen for compounds affecting GR signaling.
Immunocytochemical staining has been used to assay for GR translocation, but is not suitable for high throughout screening due to the multiple reagent addition and wash steps required. Recently, a novel cell-based GR assay in Enzyme Fragment Complementation (EFC) format was developed by DiscoveRx (Fremont, CA). The assay uses EFC of b-galactosidase (b-gal) as an indicator of GR-translocation in engineered CHO-K1 biosensor cells. The enzyme acceptor (EA) fragment of b-gal resides in the nucleus , as designed through the use of a proprietary set of sequence additions and modifications. The small peptide enzyme donor (ED) fragment of b-gal is fused directly to the C-terminus of GR, and is localized in the cytoplasm is the absence of receptor signaling. Upon binding to a GR ligand, the complex translocates to the nucleus, where intact enzyme activity is restored by complementation and b-gal activity is detected. We optimized this GR-EFC assay in homogenous 1536-well plate assay format for high throughput screening.
NCGC Assay Protocol Summary:
CHO-K1 cells stably expressing NLS-enzyme acceptor fragment (EA) of b-gal and GR-enzyme donor (ED) fragment of b-gal were maintained in F12 medium (Invitrogen, Carlsbad, CA) at 37 Celsius degrees under a humidified atmosphere containing 5% CO2 and 95% air. The medium contained 10% FBS, 2 mM L-glutamine, 50 U/ml penicillin 50 ug/ml streptomycin, and 250 ug/ml hygromycin and 500 ug/ml G418 (Invitrogen).
GR-translocation was measured beta-gal enzyme activity using the PathHunter Detection Kit containing cell membrane permeablizing reagent and beta-gal substrate (DiscoveRx, Fremont, CA). All compounds were screened as titrations from 0.6 nM to 46 uM final concentration. The assay was performed in 1536-well format as follows:
5 uL cell suspension (1,000 cells)/well
Incubation at 37 Celsius degrees for two hours
1.25 uL 1X detection buffer from the kit supplied by DiscoveRx
Incubation at room temperature for one hour
Read plate in luminescence mode in ViewLux plate reader (PerkinElmer)
Keywords: NIH Roadmap, MLSCN, MLI, MLSMR, GR-EFC, GREFC, qHTS, NCGC
Potency is the fitted concentration of half-maximal effect.

Sequence of Glucocorticoid receptor (Homo sapiens) (P04150 whole entry, looked up): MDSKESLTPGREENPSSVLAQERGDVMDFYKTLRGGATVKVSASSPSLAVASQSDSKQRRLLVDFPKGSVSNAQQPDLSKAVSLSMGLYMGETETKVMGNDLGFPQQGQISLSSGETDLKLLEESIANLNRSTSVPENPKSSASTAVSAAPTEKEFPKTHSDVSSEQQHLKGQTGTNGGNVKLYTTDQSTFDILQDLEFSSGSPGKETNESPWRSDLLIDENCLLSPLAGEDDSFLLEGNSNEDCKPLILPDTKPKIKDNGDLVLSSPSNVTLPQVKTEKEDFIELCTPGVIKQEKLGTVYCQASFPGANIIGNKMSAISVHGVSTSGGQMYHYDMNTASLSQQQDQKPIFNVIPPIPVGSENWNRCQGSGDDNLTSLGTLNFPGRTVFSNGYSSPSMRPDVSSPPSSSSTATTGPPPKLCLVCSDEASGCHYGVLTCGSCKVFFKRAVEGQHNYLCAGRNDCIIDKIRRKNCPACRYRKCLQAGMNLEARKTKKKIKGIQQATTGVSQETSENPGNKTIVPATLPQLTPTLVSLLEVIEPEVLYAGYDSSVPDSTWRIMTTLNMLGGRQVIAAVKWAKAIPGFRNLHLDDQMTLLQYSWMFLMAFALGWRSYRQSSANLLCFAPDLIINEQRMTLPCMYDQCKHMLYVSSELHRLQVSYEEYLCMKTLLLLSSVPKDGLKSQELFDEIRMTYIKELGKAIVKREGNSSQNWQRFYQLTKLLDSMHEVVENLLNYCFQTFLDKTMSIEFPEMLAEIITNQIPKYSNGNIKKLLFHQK

SMILES | Potency
COc1ncc2nc(-c3ccccc3)c(=O)n(Cc3cccs3)c2n1 | > 46 µM (inactive)
COc1c2ccoc2cc2oc(=O)ccc12 | > 46 µM (inactive)
c1ccc(Nc2nc(-c3ccoc3)nc3ccccc23)cc1 | > 46 µM (inactive)
COc1ccccc1-c1ccc2ncnc(N3CCOCC3)c2c1 | > 46 µM (inactive)
CN(C)C(=O)c1ccc(-c2nc(Nc3ccccc3)c3ccccc3n2)cc1 | > 46 µM (inactive)
COCCn1c(=O)c(-c2cccc(C#N)c2)nc2cnc(OCc3ccccc3)nc21 | > 46 µM (inactive)
COc1ccc2[nH]cc(CCNc3ncnc4ccc(-c5ccccc5OC)cc34)c2c1 | > 46 µM (inactive)
COc1ccc2[nH]cc(CCNc3cc(-c4ccccc4OC)ncn3)c2c1 | > 46 µM (inactive)
CN(C)c1ccc(-c2cc(N(C)Cc3ccco3)ncn2)cc1 | > 46 µM (inactive)
COc1ccc2[nH]cc(CCNc3ncncc3-c3ccccc3C(F)(F)F)c2c1 | > 46 µM (inactive)
Cc1ccccc1-c1ccc2ncnc(NCCN3CCOCC3)c2c1 | > 46 µM (inactive)
COc1ccccc1CNc1ncncc1-c1ccccc1C(F)(F)F | > 46 µM (inactive)
CN1CCN(c2ncc3nc(-c4cccs4)c(=O)n(CCc4ccccc4)c3n2)CC1 | > 46 µM (inactive)
c1cn(-c2ncnc3ccc(-c4ccoc4)cc23)cn1 | > 46 µM (inactive)
COc1ccc(CNc2ncncc2-c2ccccc2OC)c(OC)c1 | > 46 µM (inactive)
CCOc1ccc2nc3cc(N=Nc4ccc(N)nc4N)ccc3c(N)c2c1 | > 9.22 µM (inactive)
COc1ccccc1CNc1ncncc1-c1ccccc1Cl | > 46 µM (inactive)
COc1cccc(-c2nc(N(C)C)c3ccccc3n2)c1 | > 46 µM (inactive)
COc1ncc2nc(-c3ccccc3)c(=O)n(CCc3ccccc3)c2n1 | > 46 µM (inactive)
COc1ccc(-n2c(=O)c(CCc3ccccc3)nc3cnc(OC)nc32)cc1 | > 46 µM (inactive)

SMILES | Potency
CN1CCN(c2ncc3nc(-c4cn(C)c5ccccc45)c(=O)n(CCC#N)c3n2)CC1 | > 46 µM (inactive)
CN1CCN(c2nc(-c3cccnc3)nc3ccccc23)CC1 | > 46 µM (inactive)
CN1CCN(c2ncc3nc(-c4cn(C)c5ccccc45)c(=O)n(C[C@H]4CCCO4)c3n2)CC1 | > 46 µM (inactive)
CN1CCN(c2ncnc3ccc(-c4ccccc4C(F)(F)F)cc23)CC1 | > 46 µM (inactive)
COc1ccccc1-c1nc(N2CCN(C)CC2)c2ccccc2n1 | > 46 µM (inactive)
O=C(c1cnccn1)N1CCC[C@@]2(CCN(c3cccc(-c4ccccc4)c3)C2)C1 | > 46 µM (inactive)
COc1ccc(Oc2ncc3nc(-c4ccc(F)cc4)c(=O)n(CCC#N)c3n2)cc1 | > 46 µM (inactive)
Clc1ccccc1-c1nc(-n2ccnc2)c2ccccc2n1 | > 46 µM (inactive)
CN(C)c1nc(-c2ccc3c(c2)OCO3)nc2ccccc12 | > 46 µM (inactive)
COc1ccccc1CNc1ncncc1-c1ccc2c(c1)OCO2 | > 46 µM (inactive)
Cc1nc2cnc(N3CCOCC3)nc2n(CCc2ccccc2)c1=O | > 46 µM (inactive)
COc1ccc(CNc2cc(-c3cccc(NS(C)(=O)=O)c3)ncn2)c(OC)c1 | > 46 µM (inactive)
O=C(c1cc(C(F)(F)F)cc(C(F)(F)F)c1)N1CCC2(CCCN(c3ncccn3)C2)CC1 | > 46 µM (inactive)
COc1cccc(-c2nc(NCCN3CCOCC3)c3ccccc3n2)c1 | > 46 µM (inactive)
N#Cc1cccc(-c2ccc3ncnc(NCc4cccs4)c3c2)c1 | > 46 µM (inactive)
COc1cccc(-c2cncnc2NCc2ccccc2OC)c1 | > 46 µM (inactive)
CN(Cc1ccco1)c1nc(-c2ccccc2C(F)(F)F)nc2ccccc12 | > 46 µM (inactive)
COc1ccccc1CNc1ncnc2ccc(-c3cccc(NS(C)(=O)=O)c3)cc12 | > 46 µM (inactive)
Clc1ccccc1-c1nc(Nc2ccncc2)c2ccccc2n1 | > 46 µM (inactive)
O=c1cnc2cnc(N3CCOCC3)nc2n1Cc1cccs1 | > 46 µM (inactive)
